Reference: PubChem BioAssay AID1159580 (chemical genetic matrix, 2015)
Among all 5,500 compounds or so, about 2,000 (36%) were called active. Another 18% or so got no clear call; they are omitted. Cut-off read from the data, not from the text of the source: active = normalized growth mostly below about 0.91 (no sharp cut-off); inconclusive = no clear call, values can overlap the other calls; inactive = mostly above about 0.92. Some of the results follow.

Experiment: chemical genetic growth profiling, strain panel (AID 1159580);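 note: tested at 20 µM; growth read once vehicle control cultures reached saturation at 30 °C; 1 = growth at the plate median or of vehicle wells; lower values mean less growth of the strain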
Details: growth OD

Measured: normalized growth

O=C(O)COc1ccc(Cl)cc1Cl
inactive: S. cerevisiae deletion strains, locus YJR043C, strain POL32, stronger effect = lower value 1.02 | S. cerevisiae deletion strains, locus YJR075W, strain HOC1, stronger effect = lower value 1.02 | S. cerevisiae deletion strains, locus YKL009W, strain mrt4, stronger effect = lower value 1.04 | S. cerevisiae deletion strains, locus YKL068W, stronger effect = lower value 1.01 | S. cerevisiae deletion strains, locus YKL085W, strain MDH1 (second series), stronger effect = lower value 1.01 | S. cerevisiae deletion strains, locus YKL085W, strain MDH1, stronger effect = lower value 1.01 | S. cerevisiae deletion strains, locus YKL160W, strain elf1, stronger effect = lower value 0.996 | S. cerevisiae deletion strains, locus YKL190W, strain CNB1, stronger effect = lower value 1.02 | S. cerevisiae deletion strains, locus YKR001C, strain vps1, stronger effect = lower value 1.04 | S. cerevisiae deletion strains, locus YKR026C, strain gcn3, stronger effect = lower value 0.988 | S. cerevisiae deletion strains, locus YKR091W, strain srl3, stronger effect = lower value 0.999 | S. cerevisiae deletion strains, locus YLL001W, strain dnm1, stronger effect = lower value 1 | S. cerevisiae deletion strains, locus YLL026W, stronger effect = lower value 0.988 | S. cerevisiae deletion strains, locus YLL041C, strain sdh2, stronger effect = lower value 0.995 | S. cerevisiae deletion strains, locus YLR027C, strain aat2, stronger effect = lower value 0.993 | S. cerevisiae deletion strains, locus YLR039C, strain RIC1, stronger effect = lower value 1.04 | S. cerevisiae deletion strains, locus YLR058C, strain SHM2, stronger effect = lower value 1.01 | S. cerevisiae deletion strains, locus YLR102C, strain apc9, stronger effect = lower value 1.03 | S. cerevisiae deletion strains, locus YLR221C, strain rsa3, stronger effect = lower value 0.989 | S. cerevisiae deletion strains, locus YLR258W, strain gsy2, stronger effect = lower value 0.994 | S. cerevisiae deletion strains, locus YLR262C, strain YPT6 (second series), stronger effect = lower value 0.996 | S. cerevisiae deletion strains, locus YLR262C, strain YPT6, stronger effect = lower value 1.08 | S. cerevisiae deletion strains, locus YLR268W, strain sec22, stronger effect = lower value 1.02 | S. cerevisiae deletion strains, locus YLR320W, strain mms22, stronger effect = lower value 0.991 | S. cerevisiae deletion strains, locus YLR330W, strain CHS5, stronger effect = lower value 1.01 | S. cerevisiae deletion strains, locus YLR342W, strain FKS1 (second series), stronger effect = lower value 1.03 | S. cerevisiae deletion strains, locus YLR342W, strain FKS1, stronger effect = lower value 1 | S. cerevisiae deletion strains, locus YLR357W, strain rsc2, stronger effect = lower value 0.989 | S. cerevisiae deletion strains, locus YLR370C, strain arc18, stronger effect = lower value 0.994 | S. cerevisiae deletion strains, locus YLR371W, strain rom2, stronger effect = lower value 1.03 | S. cerevisiae deletion strains, locus YLR384C, strain iki3, stronger effect = lower value 0.997 | S. cerevisiae deletion strains, locus YLR418C, strain cdc73, stronger effect = lower value 1.06 | S. cerevisiae deletion strains, locus YML016C, strain PPZ1, stronger effect = lower value 1.01 | S. cerevisiae deletion strains, locus YML032C, strain rad52, stronger effect = lower value 1.04 | S. cerevisiae deletion strains, locus YML120C, strain ndi1, stronger effect = lower value 0.989 | S. cerevisiae deletion strains, locus YML124C, strain tub3, stronger effect = lower value 1.02 | S. cerevisiae deletion strains, locus YMR058W, strain fet3, stronger effect = lower value 0.999 | S. cerevisiae deletion strains, locus YMR078C, strain ctf18, stronger effect = lower value 1.02 | S. cerevisiae deletion strains, locus YMR125W, strain sto1, stronger effect = lower value 0.993 | S. cerevisiae deletion strains, locus YMR129W, stronger effect = lower value 0.996 | S. cerevisiae deletion strains, locus YMR205C, strain PFK2, stronger effect = lower value 0.984 | S. cerevisiae deletion strains, locus YMR223W, strain ubp8, stronger effect = lower value 1.03 | S. cerevisiae deletion strains, locus YMR231W, strain pep5, stronger effect = lower value 0.992 | S. cerevisiae deletion strains, locus YMR263W, strain SAP30, stronger effect = lower value 1.01 | S. cerevisiae deletion strains, locus YMR307W, strain GAS1, stronger effect = lower value 1.04 | S. cerevisiae deletion strains, locus YNL067W, strain RPL9B, stronger effect = lower value 1.02 | S. cerevisiae deletion strains, locus YNL071W, strain lat1, stronger effect = lower value 1.01 | S. cerevisiae deletion strains, locus YNL128W, strain TEP1, stronger effect = lower value 1.02 | S. cerevisiae deletion strains, locus YNL153C, strain GIM3, stronger effect = lower value 0.993 | S. cerevisiae deletion strains, locus YNL209W, strain ssb2, stronger effect = lower value 1 | S. cerevisiae deletion strains, locus YNL233W, strain BNI4, stronger effect = lower value 1.03 | S. cerevisiae deletion strains, locus YNL248C, strain rpa49, stronger effect = lower value 0.989 | S. cerevisiae deletion strains, locus YNL250W, strain rad50, stronger effect = lower value 1.02 | S. cerevisiae deletion strains, locus YNL271C, strain bni1, stronger effect = lower value 1.02 | S. cerevisiae deletion strains, locus YNL298W, strain CLA4, stronger effect = lower value 1.04 | S. cerevisiae deletion strains, locus YNL307C, strain MCK1, stronger effect = lower value 1.03 | S. cerevisiae deletion strains, locus YNL322C, strain KRE1 (second series), stronger effect = lower value 0.994 | S. cerevisiae deletion strains, locus YNL322C, strain KRE1, stronger effect = lower value 1.01 | S. cerevisiae deletion strains, locus YNR049C, strain mso1, stronger effect = lower value 0.993 | S. cerevisiae deletion strains, locus YNR052C, strain pop2, stronger effect = lower value 1.03 | S. cerevisiae deletion strains, locus YOL006C, strain TOP1, stronger effect = lower value 1.08 | S. cerevisiae deletion strains, locus YOL012C, strain htz1 1.3 | S. cerevisiae deletion strains, locus YOL147C, strain pex11, stronger effect = lower value 1.02 | S. cerevisiae deletion strains, locus YOR001W, strain rrp6, stronger effect = lower value 0.993 | S. cerevisiae deletion strains, locus YOR061W, strain CKA2, stronger effect = lower value 1.01 | S. cerevisiae deletion strains, locus YOR069W, strain VPS5, stronger effect = lower value 1.01 | S. cerevisiae deletion strains, locus YOR070C, strain gyp1, stronger effect = lower value 1 | S. cerevisiae deletion strains, locus YOR080W, strain dia2, stronger effect = lower value 0.996 | S. cerevisiae deletion strains, locus YOR083W, strain WHI5, stronger effect = lower value 0.998 | S. cerevisiae deletion strains, locus YOR106W, strain vam3, stronger effect = lower value 0.994 | S. cerevisiae deletion strains, locus YOR136W, strain idh2, stronger effect = lower value 1.02 | S. cerevisiae deletion strains, locus YOR144C, strain elg1, stronger effect = lower value 1.02 | S. cerevisiae deletion strains, locus YOR184W, strain ser1, stronger effect = lower value 1.03 | S. cerevisiae deletion strains, locus YOR265W, strain rbl2, stronger effect = lower value 0.992 | S. cerevisiae deletion strains, locus YOR270C, strain vph1, stronger effect = lower value 1.01 | S. cerevisiae deletion strains, locus YOR290C, strain snf2, stronger effect = lower value 1 | S. cerevisiae deletion strains, locus YOR316C, strain cot1, stronger effect = lower value 1.03 | S. cerevisiae deletion strains, locus YPL051W, strain arl3, stronger effect = lower value 0.993 | S. cerevisiae deletion strains, locus YPL055C, strain LGE1, stronger effect = lower value 1.03 | S. cerevisiae deletion strains, locus YPL078C, strain atp4, stronger effect = lower value 0.999 | S. cerevisiae deletion strains, locus YPL106C, strain sse1, stronger effect = lower value 0.983 | S. cerevisiae deletion strains, locus YPL240C, strain hsp82, stronger effect = lower value 0.993 | S. cerevisiae deletion strains, locus YPL241C, strain CIN2, stronger effect = lower value 1.01 | S. cerevisiae deletion strains, locus YPR119W, strain clb2, stronger effect = lower value 1.01 | S. cerevisiae deletion strains, locus YPR141C, strain kar3, stronger effect = lower value 1.03 | S. cerevisiae deletion strains, locus YPR163C, strain tif3, stronger effect = lower value 1.02 | S. cerevisiae deletion strains, locus YPR167C, strain met16, stronger effect = lower value 1.03 | S. cerevisiae deletion strains, strain wtn01, stronger effect = lower value 1.02 | S. cerevisiae strains, strain wild type, stronger effect = lower value 1.01
